Assay outcomes deposited in PubChem by National Center for Advancing Translational Sciences (NCATS).
Only some compounds are listed: those with a hit (about 10% of all), similar ones and a draw of the others.
MCF10A rerep = induces DNA re-replication in MCF 10a normal breast cells | Potency, µM (highest dose often 46.1 µM), for inactives: top-dose activity, positive = re-replication, hits mostly activators | MCF 10A DNA re-replication, Hoechst nuclear intensity, 48 h | hit rate 2.9% among 350,000; further: % of control where 0% means no effect; nearly all actives have a fitted effect of over 50% in size
KB-V1 MDR tox = kills drug-selected multidrug resistant KB-V1 cells; KB-V1 MDR cells viability, CellTiter-Glo, 72 h; hit rate 3.4% among 400,000; Potency, µM (series often up to 46.1 µM), actives largely listed as cytotoxic; further: on the % scale 0 is the no-effect control and ±100 the full control effect; nearly all actives have a fitted effect of over 60% in size
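Luminescent ATP read-out (CellTiter-Glo, 10 min) measures survival of drug-selected KB-V1 MDR cells after 72 h, 37 degrees C compound exposure. Medium: phenol-red-free DMEM, 10% FBS. Values from fitted concentration-response curves.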
KB-3-1 tox = KB-3-1 parental cell cytotoxicity; hit rate 1.4% among 400,000; KB-3-1 viability, CellTiter-Glo ATP luminescence, 72 h; Potency, µM (top dose mostly 46.1 µM), hits mostly cytotoxic; AID 1347075; further: on the % scale 0 is the no-effect control and ±100 the full control effect; nearly all actives have a fitted effect of over 60% in size
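72 h, 37 °C compound treatment of KB-3-1 parental cells; CellTiter-Glo added, 10 min, luminescence read. Data corrected against DMSO-only plates and normalized before curve fitting.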
RORg inh = inhibitors of mouse ROR gamma transcriptional activity. AID 2551. hit rate 5.4% among 310,000. P51450. Drosophila S2 Gal4-RORgamma UAS-luciferase reporter, 20 h. Potency, µM (top dose mostly 53.6 µM), for inactives: at the highest dose activity change, negative = inhibition, most hits filed as inhibitors; further: on the % scale 0 is the no-effect control and ±100 the full control effect; nearly all actives have a fitted effect of over 60% in size
Target sequence (P51450 whole entry, looked up, the tested form may be a part): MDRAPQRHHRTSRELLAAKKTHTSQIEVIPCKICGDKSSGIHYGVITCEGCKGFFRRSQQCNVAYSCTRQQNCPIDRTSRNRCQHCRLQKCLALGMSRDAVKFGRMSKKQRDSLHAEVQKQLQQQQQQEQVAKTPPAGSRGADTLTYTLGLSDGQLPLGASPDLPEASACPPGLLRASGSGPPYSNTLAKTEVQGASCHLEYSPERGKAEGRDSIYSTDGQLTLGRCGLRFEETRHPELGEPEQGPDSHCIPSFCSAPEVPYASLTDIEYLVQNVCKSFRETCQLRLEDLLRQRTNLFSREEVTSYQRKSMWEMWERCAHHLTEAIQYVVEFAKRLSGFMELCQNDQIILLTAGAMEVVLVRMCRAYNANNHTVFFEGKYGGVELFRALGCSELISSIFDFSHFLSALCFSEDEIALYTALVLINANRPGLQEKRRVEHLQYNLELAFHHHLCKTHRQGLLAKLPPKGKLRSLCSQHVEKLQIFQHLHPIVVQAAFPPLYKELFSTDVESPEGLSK
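A Gal4/UAS one-hybrid system in insect cells: metallothionein-promoter Gal4–ROR gamma fusion plus Photinus luciferase reporter. Copper sulfate 700 uM final, 20 hr ambient incubation, luminescent detection after 10 min with reagent.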
Gal4-VP16 FLuc = Gal4-VP16 reporter inhibition counter-screen. Drosophila S2 Gal4-VP16 UAS-luciferase, luminescence, 20 h. Potency, µM (highest dose often 53.6 µM), without a hit: top-dose activity, negative = inhibition, usual class: inhibitors. hit rate 3.5% among 310,000;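 further: Gal4-VP16 expression switched on by copper sulfate through the metallothionein promoter; on the % scale 0 is the no-effect control and ±100 the full control effect; nearly all actives have a fitted effect of over 50% in size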
SW480 rereplic = induces DNA re-replication in SW480 colon adenocarcinoma cells; SW480 DNA re-replication, Hoechst DNA content imaging, 48 h; hit rate 1.8% among 340,000; Potency, µM (top dose mostly 46.1 µM), inactives show at the top dose re-replication activation, most hits filed as activators; further: % of control where 0% means no effect; nearly all actives have a fitted effect of over 55% in size
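DNA re-replication was detected as more nuclei of elevated Hoechst intensity after 48 hr exposure to compound (23 nL pinned per well of 250 cells).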
* marks the source's active call; other numbers are inactive results; i = inactive; ? = inconclusive; / = no result given; [ ] = remark or other dose. The call rests on the fitted dose curve; in most records, active means well fitted curve in the direction sought with a large enough effect; inconclusive means small, poorly fitted or top-dose-only effect, or another doubt; inactive means no such curve, though single readings can be large; an effect the other way counts as inactive or inconclusive. Potency means the concentration at half of the fitted maximal effect.

SMILES | MCF10A rerep | KB-V1 MDR tox | KB-3-1 tox | RORg inh | Gal4-VP16 FLuc | SW480 rereplic
CCOC(=O)c1c(C)[nH]c(C)c1S(=O)(=O)N1CCCC(C(=O)Nc2ccc(C)c(N(C)C)c2)C1 (stereo unspecified) | / | i | i | / | / | /
CNNC(=S)NC1CC2CC1C1C=CCC21 (stereo unspecified) | -1% | i | i | ? | 10% | -19%
Cc1ccc2c(c1)c(N=NC(N)=S)c(O)n2Cc1ccccc1 | 14% | i | i | 1.6µM* | 2.5µM* | 0%
CC1(C)CCC(C)(C)NC(=S)N1 | -1% | i | i | 8.9µM* | ? | -1%
O=C(Nc1ccc(OC(F)F)cc1)c1ccccn1 | 0% | i | i | -10% | -1%[10 µM] | -10%
COC(=O)c1cccc(S(=O)(=O)N2CCC(NC(=O)NC34CC5CC(CC(C5)C3)C4)CC2)c1 | -4% | 12µM* | i | ? | 2% | 6%
Cc1ccc(C)c(S(=O)(=O)c2nnn3c2nc(N2CCN(C)CC2)c2sccc23)c1 | / | i | i | / | / | /
O=C(NCCO)c1cccc(Nc2nc(-c3ccccc3)c3cc(Cl)ccc3n2)c1 | ? | 16µM* | i | 13% | -24% | 16µM*
COC(=O)c1ccc(Oc2cc(C)nc(SC)n2)cc1 | 3.7µM* | 4.6µM* | 5.8µM* | -27% | -1% | 19%
CCOc1ccc(NC(=O)c2cc3ccccc3cc2O)cc1 | 16µM* | i | i | -24% | -27% | -15%
Clc1ccc(COc2cccc(CNCc3ccncc3)c2)cc1 | 15% | 6.5µM* | ? | ? | ? | -4%
Cc1cccc(OCCC(=O)Nc2ccc(Cl)cc2F)c1 | -3% | i | i | 21% | -10% | -2%
Cc1[nH]c2ccccc2c1C(=O)COC(=O)c1c(-c2c(F)cccc2Cl)noc1C | ? | 16µM* | ? | 59% | -18% | 10%
COc1ccc(N(CC(=O)NCCc2ccccc2)S(=O)(=O)c2ccccc2)c(OC)c1 | / | i | i | / | / | /
Cn1cccc1-c1cc(C(=O)N/N=C/C=C/c2ccccc2)[nH]n1 | -12% | i | i | 5µM* | ? | -14%
Cc1onc(-c2ccccc2)c1C(=O)N/N=C/c1cc(Br)c(Br)o1 | ? | i | ? | 7.1µM* | 10µM* | 10%
CC(=O)Nc1ccc(NC(=O)C2(C)Cc3c(-c4ccc5c(c4)OCO5)ccnc3O2)cc1 (stereo unspecified) | / | i | i | / | / | /
CCCCC(CCc1ccccn1)C(=O)c1ccccc1 (stereo unspecified) | ? | 16µM* | i | / | / | -3%
COc1ccc(C(=O)C2CCN(C(=O)c3ccc(C)cc3)CC2)cc1 | 12% | ? | i | ? | -20% | 10%
Cc1ccc2c(c1)c1c3n2CCN(C(=O)CCl)C3CCC1 (stereo unspecified) | ? | i | i | 2.5µM* | 11µM* | ?
Cc1nnc(N2CCN(c3ccccc3)CC2)c2c1nnn2Cc1ccc(F)cc1 | / | i | i | / | / | /
CN(C)C1=NCC(CSC(=N)N)S1 (stereo unspecified) | ? | i | i | -11% | 4%[10 µM] | 8.2µM*
Clc1ccc2c(c1)-c1ccccc1C1=NCCN12 | / | 8.2µM* | 10µM* | / | / | /
CCN(C(=O)Cn1ncc2c(=O)oc3ccc(C)cc3c21)c1cc(OC)ccc1OC | / | i | i | / | / | /
Cc1ccc(CN(Cc2ccccn2)C(=O)Nc2ccc(C)c(C)c2)cc1 | 1% | i | i | 7% | 7% | ?
SMILES | MCF10A rerep | KB-V1 MDR tox | KB-3-1 tox | RORg inh | Gal4-VP16 FLuc | SW480 rereplic
COc1cc(-c2nc(Cn3nnc(C(=O)Nc4cccc(Cl)c4)c3C)c(C)o2)cc(OC)c1OC | / | i | i | / | / | /
CCOC(=O)c1cc2nc(Nc3ccc(OC)cc3)sc2s1 | 4.6µM* | i | i | 0% | 5% | ?
N#CC(C#N)=C1C=CC=CN1/C(=C\c1ccco1)C(=O)c1ccccc1 | 2.6µM* | ? | ? | 5µM* | 1.8µM* | ?
Cc1ccc(NC(=O)Cn2c(=O)n(CCC(C)C)c(=O)c3cccnc32)cc1C | / | i | i | / | / | /
CC(=O)N[C@H]1[C@H](O[C@@H]2c3ccc(c(Cl)c3)Oc3cc4cc(c3O[C@@H]3O[C@H](CO)[C@@H](O)[C@H](O)C3C)Oc3ccc(cc3Cl)C[C@H]3NC(=O)[C@@H](N)c5ccc(O)c(c5)Oc5cc(O)cc(c5)[C@H](NC3=O)C(=O)N[C@H]4C(=O)N[C@H]3C(=O)N[C@@H]2C(=O)N[C@@H](C(=O)O)c2cc(O)cc(O[C@H]4O[C@H](CO)[C@@H](O)C(O)[C@@H]4O)c2-c2cc3ccc2O)O[C@H](CO)[C@@H](O)[C@@H]1O (stereo partly specified) | 2%[20.6 µM] | / | / | 2%[16.9 µM] | 6%[17 µM] | -1%[20.6 µM]
Cn1nnnc1SCCCNCc1cccc(OCc2ccccc2)c1 | / | i | i | / | / | /
CC1(c2nc3ccccc3[nH]2)c2ccccc2C(=O)N1Cc1ccccn1 (stereo unspecified) | / | i | ? | / | / | /
O=C(NCc1ccccc1)Nc1cccn(Cc2ccc(F)cc2)c1=O | -1% | 12µM* | i | ? | ? | 1%
C[C@@H]1C(c2cccc(Cl)c2)=NN(c2ccccc2)[C@H]1C(=O)N1CCOC1=O | ? | i | i | 7% | 5% | 18µM*
Cc1cc(C(=O)N/N=C/C=C/c2ccc3c(c2)OCO3)n[nH]1 | 0% | i | i | ? | 1% | 4%
C/C(=N\N=C1\NC(=O)C(Cc2ccccc2)S1)c1ccccc1 (stereo unspecified) | ? | i | i | 10µM* | -24% | -104%
CC(=O)N1N=C(c2ccc3ccccc3c2)OC1(C)C | ? | 18µM* | ? | 2% | 0% | 0%
CC(C)[C@@H](OCc1ccccc1)[C@H](C)/C=N\OC[C@@H](O)COCc1ccco1 | / | / | / | 13%[10 µM] | 0%[10 µM] | /
COc1ccc(S(=O)(=O)N2CCC(N3CCN(Cc4ccccc4)C(=O)C3=O)CC2)cc1 | / | i | i | / | / | /
Cc1nc(C(F)(F)F)c(C(=O)N/N=C(\N)c2ccccn2)s1 | ? | ? | ? | ? | ? | 7.3µM*
CCOC(=O)c1c(NC(=O)CSc2nnc(-c3c[nH]c4ccccc34)n2C)sc2c1CCCC2 | 22% | i | ? | ? | -27% | 3%
CCCCCCN1C[C@@H](O)[C@H](n2cc(COC(=O)c3ccccc3)nn2)C[C@@H]1c1ccc(C)cc1 | / | i | i | / | / | /
